Inconclusive results are not listed. Activity calls are given as the source filed them. The calls were made as follows: active = hit-call score of the fitted dose curve at least 0.9, where 1 is the maximum; inconclusive = response in the unintended direction; inactive = score below 0.9.
These molecules were tested against human Vitamin D Receptor (VDR), VDR (gene 7421) (UniProt P11473) (assay: ATG_VDR_TRANS: Attagene TRANS-FACTORIAL HepG2 Assay for human Vitamin D Receptor (VDR) (AID 2283022)).
Procedure, shortened: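 Transactivation by an exogenous VDR-Gal4 chimera in transiently transfected HepG2 cells was measured as reporter transcript level 24 hours after chemical treatment. RT-PCR products were analysed by capillary electrophoresis and fitted in the positive direction relative to DMSO.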

human Vitamin D Receptor (VDR), VDR (gene 7421), sequence (P11473 whole entry, looked up, the tested form may be a part): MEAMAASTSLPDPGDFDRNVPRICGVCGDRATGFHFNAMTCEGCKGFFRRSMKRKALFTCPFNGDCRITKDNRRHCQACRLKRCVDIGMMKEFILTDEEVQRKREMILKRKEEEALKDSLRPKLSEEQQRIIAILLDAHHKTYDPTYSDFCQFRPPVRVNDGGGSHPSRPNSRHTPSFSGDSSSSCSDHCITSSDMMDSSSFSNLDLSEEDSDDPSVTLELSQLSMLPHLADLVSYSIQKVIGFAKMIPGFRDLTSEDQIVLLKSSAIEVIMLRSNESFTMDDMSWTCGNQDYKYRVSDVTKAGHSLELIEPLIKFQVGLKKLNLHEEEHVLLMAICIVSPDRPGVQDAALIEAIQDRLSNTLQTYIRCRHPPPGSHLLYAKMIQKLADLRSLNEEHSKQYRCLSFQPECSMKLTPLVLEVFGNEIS

outcome, inactive:
CCCCCCCCCCOC(C)=O
ON(Cc1ccccc1)Cc1ccccc1
CCCCCCCCCCc1ccccc1
Cc1cc(=O)n(-c2ccccc2)n1C
COC(=O)c1c(C)cc(O)c(C)c1O
CC(=O)C=CC1C(C)=CCC(C)C1(C)C (stereo not drawn)
Cc1cc(C)c(C)c(C)c1
CCOc1ccc(N)c([N+](=O)[O-])c1
CC(C)C1=CC2=CC[C@@H]3[C@](C)(CCC[C@@]3(C)C(=O)O)[C@H]2CC1
O=C1CCCCCN1SSN1CCCCCC1=O
CC(C)=CCCC(C)C=O (stereo not drawn)
CCC(C)OC(=O)c1ccc(O)cc1 (stereo not drawn)
CCCC(C)CCC(C)=O (stereo not drawn)
